Screening data deposited in PubChem BioAssay by National Center for Advancing Translational Sciences (NCATS).
A selection: hits, their analogues and other compounds. The true share with any hit is near 10%.
JMJD2A Tudor inh: qHTS Assay for Inhibitors of JMJD2A-Tudor Domain. Lysine-specific demethylase 4A (Homo sapiens), O75164. AlphaScreen JMJD2A-Tudor / H3K4me3 peptide binding. Potency, µM (series often up to 114 µM), for the others: at the highest dose activity change, negative = inhibition, actives largely listed as inhibitors. actives 4.4% (n = 390,000). AID 504339, 2011; further: potency means the concentration at half of the fitted maximal effect; on the % scale 0 is the no-effect control and ±100 the full control effect; nearly all actives have a fitted effect of over 50% in size
HP1b binding inh: HTS for Inhibitors of HP1-beta Chromodomain Interactions with Methylated Histone Tails; Chromobox protein homolog 1 (Homo sapiens), P83916; AlphaScreen HP1-beta / biotin-H3K9me3 peptide binding; Potency, µM (top dose mostly 114 µM), without a hit: at the highest dose activity change, negative = inhibition, hits mostly inhibitors; actives 0.56% (n = 390,000); further: potency means the concentration at half of the fitted maximal effect; nearly all actives have a fitted effect of over 70% in size
Target sequence (P83916 whole entry, looked up): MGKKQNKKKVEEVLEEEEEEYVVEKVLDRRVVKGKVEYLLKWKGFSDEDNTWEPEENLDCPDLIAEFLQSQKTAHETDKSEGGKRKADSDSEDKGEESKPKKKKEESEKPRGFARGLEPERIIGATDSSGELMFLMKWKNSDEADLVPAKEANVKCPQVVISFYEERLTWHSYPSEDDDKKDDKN
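Compound inhibition of the preformed complex between 50 nM HP1-beta and 50 nM biotinylated H3K9me3 peptide was read by AlphaScreen. Buffer was PBS pH 7.4 with 0.01% Tween-20. Incubations ran 30 min at room temperature, with 10 ug/mL donor/acceptor beads.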
BAZ2B block: qHTS Assay for Inhibitors of BAZ2B; Bromodomain adjacent to zinc finger domain protein 2B (Homo sapiens), Q9UIF8; AlphaScreen BAZ2B-H3K14Ac peptide displacement; Potency, µM (doses to about 114 µM), without a hit: top-dose activity change, negative = inhibition, most hits filed as inhibitors; actives 4.4% (n = 360,000); AID 504333, 2011; further: potency means the concentration at half of the fitted maximal effect; on the % scale 0 is the no-effect control and ±100 the full control effect; nearly all actives have a fitted effect of over 60% in size
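AlphaScreen displacement of biotin-H3(5-23)K14Ac peptide (50 nM final) from BAZ2B (50 nM final) in PBS pH 7.4, 0.01% Tween-20; complex preformed 30 min RT, then compounds (top 110 uM) 30 min RT, beads 20 min dark.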
G9a inh: qHTS Assay for Inhibitors of Histone Lysine Methyltransferase G9a; Potency, µM (highest dose often 102 µM), for the others: at the highest dose activity, negative = inhibition, most hits filed as inhibitors; Histone-lysine N-methyltransferase EHMT2 (Homo sapiens), Q96KQ7; G9a H3K9 monomethylation, AlphaScreen, 2 h; actives 8.8% (n = 350,000); further: potency means the concentration at half of the fitted maximal effect; on the % scale 0 is the no-effect control and ±100 the full control effect; nearly all actives have a fitted effect of over 75% in size
Target sequence (Q96KQ7 913-1193 limits assumed): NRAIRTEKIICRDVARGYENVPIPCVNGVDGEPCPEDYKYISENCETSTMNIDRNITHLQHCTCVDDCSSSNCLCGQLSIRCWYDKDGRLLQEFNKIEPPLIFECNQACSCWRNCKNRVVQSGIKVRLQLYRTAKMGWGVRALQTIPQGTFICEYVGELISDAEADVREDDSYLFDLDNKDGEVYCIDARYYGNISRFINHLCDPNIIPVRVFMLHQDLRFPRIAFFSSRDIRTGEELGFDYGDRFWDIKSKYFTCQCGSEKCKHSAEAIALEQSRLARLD
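Signal arises when biotinylated H3K9 peptide, once monomethylated, bridges streptavidin donor and antibody-captured acceptor beads. Enzyme at 20 nM was preincubated 15 min with test compounds; peptide 500 nM and SAM 20 uM then reacted for 2 h.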
GLS inh: qHTS for Inhibitors of Glutaminase (GLS). Glutaminase kidney isoform, mitochondrial (Homo sapiens), O94925. GLS enzymatic activity, qHTS titration. Potency, µM (top dose mostly 45.5 µM), for inactives: at the highest dose activity change, negative = inhibition, actives largely listed as inhibitors. actives 0.21% (n = 410,000). AID 624170, 2012; further: potency means the concentration at half of the fitted maximal effect; on the % scale 0 is the no-effect control and ±100 the full control effect
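Two-point fluorescence kinetic (t0, 30 min RT) for hKGA; glutamate detected via glutamate oxidase–HRP–Amplex Red. Substrate: 1 mM L-glutamine solution; buffer 45 mM KH2PO4, pH 8.2.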
GLS hit conf: qHTS for Inhibitors of Glutaminase (GLS): Hit Confirmation | shares compounds with GLS inh | biochemical glutaminase enzyme inhibition assay | 35 tested, under 10 active | Potency, µM (series often up to 46.1 µM), for inactives: at the highest dose activity change, negative = inhibition, most hits filed as inhibitors; calls by dose curve
GLS HRP counter: qHTS for Inhibitors of Glutaminase (GLS): Hit Confirmation in HRP Counterscreen. HRP/glutamate oxidase coupled Amplex Red fluorescence counterscreen. activity change, negative = inhibition, % at 46.1 µM. AID 624262, 2012. shares compounds with GLS inh. 35 tested, under 10 active
HEK293 tox: qHTS for Inhibitors of Glutaminase (GLS): Hit Confirmation using Cytotoxicity; shares compounds with GLS inh; HEK-293 viability, CellTiter-Glo luminescence, 24 h; activity change, negative = cytotoxicity, % at 46.1 µM; 35 tested, under 10 active; AID 624264, 2012
Active calls of the source: *; ? = inconclusive; / = no result given; [ ] = remark or other dose. Unless noted, the call rests on the fitted dose curve; in most records, active means well fitted curve in the direction sought with a large enough effect; inconclusive means small, poorly fitted or top-dose-only effect, or another doubt; inactive means no such curve, though single readings can be large; an effect the other way counts as inactive or inconclusive.

SMILES | JMJD2A Tudor inh | HP1b binding inh | BAZ2B block | G9a inh | GLS inh | GLS hit conf | GLS HRP counter | HEK293 tox
COc1ccc(NS(=O)(=O)c2cc(NC(=O)[C@H](C)NC(N)=O)ccc2N2CCCC2)cc1 | -32% | 10% | / | / | 16µM* | 8% | ? | 5
CN1C(=O)c2cccc3c(S(=O)(=O)Nc4ccc(O)c(C(=O)O)c4)ccc1c23 | -19% | -10% | -10% | ? | ? | ? | ? | 9
COc1ccc(S(=O)(=O)Nc2c(O)c3ccccc3oc2=O)cc1 | -8% | 19% | 29% | -36%[12.7 µM] | 94% | / | / | /
CCNCC(=O)Nc1ccc(N2CCOCC2)cc1 | -16% | 19% | ? | ? | 5% | / | / | /
COc1ccc(CCn2c3c(c(=O)[nH]c2=O)C(NC(=O)c2ccc(C(C)(C)C)cc2)(C(F)(F)F)C(=O)N3)cc1OC (stereo not given) | -6% | 28% | -7% | -37%[59 µM] | -2% | / | / | /
Cc1ccc(S(=O)(=O)Nc2ccc(O)c3ccccc23)c(C)c1 | 45µM* | 50µM* | 45µM* | 22µM* | 7.9µM* | ? | -9 | -21
Cc1ccc(S(=O)(=O)Nc2cc(Cl)c(O)c3ncccc23)cc1 | 22µM* | 79µM* | 8.9µM* | 7.9µM* | 7.1µM* | ? | -6 | ?
Oc1cccc(-c2sc3ccccc3c2-c2ccc(OCCN3CCCCC3)cc2)c1 | / | / | / | / | 28% | / | / | /
COC(=O)COc1ccc(NC(=O)C(c2ccccc2)c2ccccc2)cc1 | -19% | -3% | ? | -2% | -10% | / | / | /
COc1ccccc1N(C)S(=O)(=O)c1ccc(C(=O)OCC(=O)N(C)c2ccccc2)cc1 | -15% | 17% | / | 17% | 7.1µM* | 4% | 5 | 2
COc1cc(C2CC(=O)N(Cc3ccc(F)cc3)c3ccccc3S2)cc(OC)c1OC (stereo not given) | -17% | 20% | ? | -27%[59 µM] | 2% | / | / | /
Cc1ccc(S(=O)(=O)Nc2cc(C)c(O)c(Sc3n[nH]c(C)n3)c2)cc1 | 11µM* | ? | -28% | 7.1µM* | 10µM* | ? | ? | -5
COc1cc(NC(=O)CSc2ccc(-c3sc(C)nc3C)nn2)cc(OC)c1 | -11% | 26% | -31% | -10%[59 µM] | 1% | / | / | /
O=C(O)c1cc(-n2[nH]c(=O)c3ccccc3c2=O)ccc1Cl | -3% | 26% | 0% | -26%[59 µM] | 9% | / | / | /
COc1ccc(OC)c(S(=O)(=O)Nc2cccc3ccc(O)cc23)c1 | -28% | 3% | / | / | 6.3µM* | 1% | ? | 6
CCN(CC)S(=O)(=O)c1ccc(NS(=O)(=O)c2cccc(C)c2)cc1 | -13% | 8% | 8% | 9%[59 µM] | ? | 11% | 2 | -9
COc1cccc(N/C=C/C(=O)c2ccc(C)cc2)c1 | 34% | 71% | 36% | 70% | 12% | / | / | /
COc1ccccc1NS(=O)(=O)c1cc(N)ccc1N1CCCC1 | ? | 14µM* | / | / | ? | 1% | ? | -3
